An excerpt weighted towards active compounds, which were near 15% of everything screened.
SARS PLpro yeast – SARS-CoV PLP inhibition in yeast. S. cerevisiae expressing SARS-CoV PLpro, growth rescue. Potency, µM (highest dose often 32.9 µM), for the others: at the highest dose activity, positive = growth rescue, hits mostly activators. 0.19% of 330,000 active. AID 485353; calls by dose curve; also: potency is read from the fitted curve at half-maximal effect; 0% is about no effect; nearly all actives have a fitted effect of over 55% in size
Pf growth 48h – inhibits P. falciparum growth in the first generation, 48 h. P. falciparum luciferase growth in erythrocytes, 48 h. Potency, µM (top dose mostly 28.7 µM), without a hit: at the highest dose activity change, negative = inhibition, usual class: inhibitors. 5.9% of 310,000 active. AID 504832; also: potency is read from the fitted curve at half-maximal effect; % is scaled to controls: 0 for no effect and ±100 for the full control effect
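Luciferase-expressing P. falciparum in infected erythrocytes (2% hematocrit, 0.1% parasitemia final) in RPMI 1640/0.5% Albumax were exposed to compound for 48 hours at 37 C, 5% CO2; growth read as luminescence.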
HCMV antiviral – blocks human cytomegalovirus replication; HFF cells, HCMV-luciferase reporter, 72 h; active compounds read low; activity change, negative = inhibition, % at 57.5 µM; 4.5% of 410,000 active; AID 1259415; in the data active = activity change below about -60%; inconclusive = no clear call, values can overlap the other calls; inactive = above about -39%; also: % is scaled to controls: 0 for no effect and ±100 for the full control effect
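Luciferase read-out from HCMV-luciferase-infected HFFs (MOI 1 PFU/cell) 72 h post infection at 37C; compounds added after 16 h cell attachment; activity normalized between buffer-only basal and Salinomycin (10uM) inhibitor controls.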
Sm TGR block – inhibitors of Schistosoma mansoni thioredoxin glutathione reductase. Q962Y6. purified TGR, DTNB reduction, TNB absorbance 405 nm. Potency, µM (top dose mostly 114 µM), for the others: at the top dose activity change, negative = inhibition, usual class: inhibitors. 3% of 360,000 active; also: potency is read from the fitted curve at half-maximal effect; % is scaled to controls: 0 for no effect and ±100 for the full control effect; nearly all actives have a fitted effect of over 60% in size
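First, TGR (20 nM dispensed) and NADPH were mixed with compound. Second, a 15 min room-temperature incubation followed. Third, further NADPH and then DTNB were added to start the reaction. Finally, TNB absorbance was monitored kinetically.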
HCV inh – inhibitors of hepatitis C virus infection. Huh7.5.1 HCVcc-Cre infection, luciferase reporter, 44 h. AID 651820. 3.4% of 340,000 active. Potency, µM (highest dose often 41.8 µM), without a hit: at the highest dose activity change, negative = inhibition, hits mostly inhibitors; also: potency is read from the fitted curve at half-maximal effect; % is scaled to controls: 0 for no effect and ±100 for the full control effect
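Reporter virus HCVcc-Cre (~0.5 moi) infects cells exposed to compound; seeding density 1,000 cells/well with 4 h settling beforehand. Luminescence, 15 sec read, taken 44 h post-infection following a 15 min RT substrate incubation.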
Pf growth 96h – inhibits malaria parasite growth, 96 h; P. falciparum luciferase reporter growth, 96 h; Potency, µM (doses to about 28.7 µM), for inactives: top-dose activity change, negative = inhibition, usual class: inhibitors; 6.9% of 320,000 active; also: potency is read from the fitted curve at half-maximal effect; % is scaled to controls: 0 for no effect and ±100 for the full control effect
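Parasite growth measured via integrated firefly luciferase reporter in P. falciparum. Infected erythrocytes at 2% hematocrit, 0.05% parasitemia final were treated 96 hours at 37 C under 5% CO2, and luminescence was read.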
Active calls of the source: *; ? = inconclusive; nt = no result given; ! = not confirmed by another sample; [ ] = another dose, or the depositor's remark. Unless noted, calls follow the shape of the dose curve; as a rule, active = well fitted curve in the direction sought with a large enough effect; inconclusive = small, poorly fitted or top-dose-only effect, or another doubt; inactive = no such curve, though single readings can be large; an effect the other way counts as inactive or inconclusive.

SMILES | SARS PLpro yeast | Pf growth 48h | HCMV antiviral | Sm TGR block | HCV inh | Pf growth 96h
COc1ccc(-n2cc(C(=O)N(C)c3cc(C)ccc3OC)c3ccccc3c2=O)cc1 | nt | nt | -85* | -7% | nt | nt
Cc1ccc2c(c1)N(C(=O)Nc1cccc(C)c1C)CCO2 | nt | nt | -4 | -4% | nt | nt
CC/C=C(\NC(C)=O)c1ccccc1 | 1% | 16% | -4 | ? | 1% | -9%
CCC(Oc1ccc(F)cc1)C(=O)Nc1nc(-c2ccc(F)cc2)ns1 (stereo unspecified) | nt | nt | -98* | 42% | nt | nt
O=C(CN1C(=O)COc2ccc(S(=O)(=O)N3CCOCC3)cc21)NCc1ccc(F)cc1 | nt | nt | 2 | 1% | nt | nt
O=C(CCl)N1CCN(C(=O)C2COc3ccccc3O2)CC1 (stereo unspecified) | 4% | nt | -8 | nt | ? | nt
CC(=O)N/N=C/c1ccc(OCCOc2ccc(Br)cc2)cc1 | 12% | ? | -37 | -5% | 22% | 5%
COc1nc(NCCc2ccc(OC)c(OC)c2)nc(OC)n1 | nt | -9% | -99* | 6% | -18% | nt
N#Cc1c(-c2ccco2)cc(-c2ccccn2)nc1N | -3% | 3% | 64 | 10µM* | ? | nt
Cc1ccc2c(=O)cc(C(=O)Nc3c(C(=O)Nc4cccc(Cl)c4)oc4ccccc34)oc2c1 | nt | nt | -3 | -1% | nt | nt
COC(=O)c1cc2sccc2n1CC(=O)Nc1ccc(OC)c(OC)c1 | nt | nt | 39 | -1% | nt | nt
CCOC(=O)[C@H](CCc1ccccc1)N[C@@H](C)C(=O)N1CCC[C@H]1C(=O)O | -1% | -26% | 59 | -9% | ? | 6µM*!
COc1cc(/C=N/NC(=O)NC23CC4CC(CC(C4)C2)C3)ccc1OCC(N)=O | 0% | 9.3µM* | -5 | 10% | ? | 5.9µM*
Cc1ccc(CNS(=O)(=O)c2cc(C(=O)Nc3ccc(C(C)C)cc3)ccc2F)cc1 | nt | nt | -5 | 4% | nt | nt
O=C(NCC1COc2ccccc2O1)C1CCN(S(=O)(=O)c2ccc(Cl)cc2)CC1 (stereo unspecified) | 1% | ? | -8 | -7% | 11µM* | ?
Cc1ccccc1CN1CCC(Oc2ccc(C(=O)N3CCCC3)cc2)CC1 | 0% | ? | -21 | -1% | -7% | 74%
CC1(C)CC(=O)C=C(c2cccc(Br)c2)C1 | -1% | -1% | -64* | -16% | -23% | ?
CCOC(=O)Cc1ccc(NC(=O)NCc2ccc3c(c2)CCN3C(=O)CC)cc1 | nt | nt | -22 | 9% | nt | nt
O=C(CN1CCCC1)Nc1ccccc1Sc1ccc(Cl)cc1 | 0% | ? | ? | 8% | 11% | ?
N=c1n(CCN2CCCCC2)c2ccccc2n1CC(O)c1ccco1 (stereo unspecified) | 0% | ? | -67* | 5% | ? | ?
C=CCn1c(-c2cccc(OCC)c2)n[nH]c1=S | 1% | 4% | ? | 11% | 14% | 2%
COC(=O)Cn1c(CN2CCc3ccccc3C2)nc2c1c(=O)n(C)c(=O)n2C | 4% | 7% | -66* | -5% | -24% | 19%
CC(=O)c1ccc(NC(=O)C(C)N2CCN(C/C=C/c3ccccc3)CC2)cc1 (stereo unspecified) | -7% | ? | 15 | 4% | ? | ?
Fc1cccc(Cl)c1CSc1ccc2nnc(-c3ccccn3)n2n1 | 0% | -8% | ? | -7% | -26% | -19%
Nc1nc2ccccc2n1CCOc1ccc(Br)cc1 | -3% | ? | -26 | 0% | ? | 5%
SMILES | SARS PLpro yeast | Pf growth 48h | HCMV antiviral | Sm TGR block | HCV inh | Pf growth 96h
COC(=O)C1=C(O)C(C(=O)OC)C(c2ccc(C)cc2)C(C#N)(C#N)C1c1ccc(C)cc1 (stereo unspecified) | 22% | ? | -96* | 0% | ? | ?
COc1ccc(C(=O)N(C)Cc2ccc(C)o2)cc1OC1CCN(C(C)=O)CC1 | 1% | 1% | 14 | 25µM* | 7% | 0%
COc1ccc(-c2csc(N3CCN(S(=O)(=O)c4ccc5c(c4)NC(=O)CO5)CC3)n2)cc1 | -3% | 8.3µM* | -88* | 1% | ? | 12µM*
COc1ccc(OC)c(C(O)c2coc3ccc(O)c(CN(C)C)c23)c1 (stereo unspecified) | 2% | 0% | 34 | 10% | 3% | 180%
O=C(NCCc1nc(-c2ccccc2)cs1)c1ccc(Br)cc1 | -37% | 9% | -24 | -8% | 11µM* | 0%
S=C(Nc1ccccc1)Nc1nc2ccccc2n1CCOc1ccc(Br)cc1 | ? | 3.3µM* | 55 | 1% | ? | 4%
O=C(N/N=C/c1ccc([N+](=O)[O-])o1)c1ccc2c(c1)OCO2 | -8% | ? | -96* | ? | ? | ?
COc1ccc(CC(=O)NNC(=O)c2cnccn2)cc1 | 3% | 8% | 11 | 6% | 10% | 23%
O=C(N/N=C/c1cc2cc3c(cc2nc1Cl)OCO3)c1ccncc1 | 2% | 26% | 18 | 5% | -29% | 13%
O=C(Nc1ccc(N2CCN(Cc3ccccc3Cl)CC2)cc1)c1cccnc1 | 2% | ? | -64* | 1% | -13% | 7%
Cc1ccc(C(C)C)c(OCC(=O)NNC(=O)Cn2[nH]c(=O)c3ccccc3c2=O)c1 | 1% | ? | 17 | 30% | 17% | ?
COc1ccc(C(CNC(=O)c2ccccc2SC)N(C)C)cc1 (stereo unspecified) | 0% | 4% | 9 | 0% | 3% | 0%
CCCCc1cc(=O)oc2cc(OCC(=O)N3CCOCC3)ccc12 | 0% | 0% | -81* | -2% | -8% | 45%
CSc1ccc(CNC(=O)C(C)n2nc(C)c3c(C)n(-c4ccccc4)nc3c2=O)cc1 (stereo unspecified) | -7% | -21% | -62* | -1% | ? | 37%
COCCCNc1ncnc2c1nnn2C | nt | nt | -5 | 37% | nt | nt
CCCC[n+]1ccn(-c2nc3ccccc3nc2[N-]S(=O)(=O)c2ccc(C)cc2)c1 | -1% | nt | 4 | -18% | 9% | 1%
COc1cc(/C=C(/C#N)c2nc3ccccc3[nH]2)ccc1OCC(=O)Nc1ccccc1C | -11% | ? | -27 | -2% | -12% | 1.5µM*
COc1ccc(N2CCN(C(=O)CN3C(=O)COc4ccc(S(=O)(=O)N5CCC(C)CC5)cc43)CC2)cc1 | nt | nt | 1 | -10% | nt | nt

Screens (PubChem)
